# Luciferase inh: Photinus pyralis luciferase inhibition; purified P. pyralis luciferase, luminescence, biochemical; P08659; AID 1347043; Potency, µM (doses to about 115 µM), most hits filed as inhibitors; actives 2.5% (n = 76,000); also: nearly all actives have a fitted effect of over 65% in size
# Target sequence (P08659 whole entry, looked up): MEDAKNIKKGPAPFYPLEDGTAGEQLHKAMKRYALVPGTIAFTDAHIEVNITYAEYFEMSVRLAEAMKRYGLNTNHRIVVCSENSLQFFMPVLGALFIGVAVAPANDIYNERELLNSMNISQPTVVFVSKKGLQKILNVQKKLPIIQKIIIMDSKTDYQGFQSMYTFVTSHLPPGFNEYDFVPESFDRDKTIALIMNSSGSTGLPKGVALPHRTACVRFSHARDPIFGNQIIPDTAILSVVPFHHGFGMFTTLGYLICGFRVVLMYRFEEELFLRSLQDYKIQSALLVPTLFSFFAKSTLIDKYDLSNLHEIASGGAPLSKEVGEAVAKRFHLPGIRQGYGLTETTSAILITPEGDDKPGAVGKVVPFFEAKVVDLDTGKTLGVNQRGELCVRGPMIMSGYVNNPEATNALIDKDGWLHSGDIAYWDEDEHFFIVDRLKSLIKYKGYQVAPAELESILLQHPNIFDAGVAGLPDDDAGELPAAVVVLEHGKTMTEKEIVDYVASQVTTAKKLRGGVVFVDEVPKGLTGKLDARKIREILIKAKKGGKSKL
#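 FLuc 10nM, D-luciferin 10uM, ATP 10uM, Mg acetate 10mM, Tris acetate pH 7.5, Tween/BSA; cpd qHTS; enzyme added last; CCD luminescence.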
# NIH3T3 tox: kills NIH 3T3 cells; NIH 3T3 viability, CellTiter-Glo ATP luminescence, 48-72 h; Potency, µM (titrated, usually from 96.7 µM), inactives show at the top dose activity change, negative = cytotoxicity, most hits filed as inhibitors; actives 4.3% (n = 94,000); AID 1345082; also: nearly all actives have a fitted effect of over 55% in size
#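 NIH 3T3 cells at 400 cells/well received 23 nL of compound by pintool and were incubated 48 or 72 h at 37 °C. Viability was read as ATP-coupled CellTiter-Glo luminescence.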
# HEK293 tox: HEK 293 cell cytotoxicity. HEK 293 viability, ATP luminescence (CellTiter-Glo), 48-72 h. Potency, µM (highest dose often 115 µM), for inactives: at the highest dose activity change, negative = cytotoxicity, hits mostly inhibitors. actives 6.6% (n = 94,000); also: nearly all actives have a fitted effect of over 60% in size
#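 CellTiter-Glo luminescence (cellular ATP) was read after 48 or 72 hr of compound exposure at 37 degree Celsius. Cells were HEK 293 plated at 250 cells/well.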
# hNpr1 antagonist: human Npr1 receptor antagonism; P16066; HEK293 hNpr1 GloSensor cGMP, ANP-stimulated luminescence; AID 1347048; actives 1.6% (n = 76,000); Potency, µM (highest dose often 46.3 µM), without a hit: top-dose activity change, negative = inhibition, most hits filed as inhibitors; calls by dose curve; also: nearly all actives have a fitted effect of over 60% in size
#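 Compound pre-incubated 30 min at room temperature on GloSensor-loaded HEK293 cells stably carrying hNpr1 and the pGS-40F cGMP biosensor. Stimulation uses hNppA at 0.1 nM final; luminescence is taken at baseline and 20 min post-agonist.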
# * hit, by the source's call; i = inactive; ? = inconclusive; . = not tested or not shown; ! = not active in a repeat; [ ] = another dose, or the depositor's remark. The list is not random: actives were taken first. Their share in the collection is about 11%. Unless noted, calls follow the shape of the dose curve; as a rule, active = well fitted curve in the direction sought with a large enough effect; inconclusive = small, poorly fitted or top-dose-only effect, or another doubt; inactive = no such curve, though single readings can be large; an effect the other way counts as inactive or inconclusive. % is scaled to controls: 0 for no effect and ±100 for the full control effect; potency is read from the fitted curve at half-maximal effect.
SMILES,Luciferase inh,NIH3T3 tox,HEK293 tox,hNpr1 antagonist
Cc1nnc(-c2cc(-c3cccc(F)c3)ccn2)n1CCN1CCOCC1,i,22µM*,?,-1%[70.6 µM]
O=C(O)CCn1ncc2cc(OCC3CCN(C(=O)c4cc(F)ccc4Cl)CC3)ccc21,i,32µM*,-2%,.
CCC(CC)C(=O)NC[C@@H]1C=C(C)[C@H](Cc2nc3ccccc3n2C)C[C@H]1C(C)C,i,35µM*,32µM*,?
COc1cc(F)ccc1-c1nc(N2CCOCC2)cc2c1CN(c1ccccc1)C2=O,71µM*,-25%[138 µM],?,1%[70.6 µM]
O=C(c1ccco1)N1CC(Oc2cccc(-c3nc(-c4ccccc4)no3)c2)C1,?,?,?,-1%
COc1ccc(Nc2ccc3c(n2)CN(Cc2ccc(C(F)(F)F)cc2)C(=O)CO3)cn1,i,?,?,-22%
Cc1cccc(CC(=O)N2CCC[C@H](n3c(=O)n(Cc4ccccc4)c4cccnc43)C2)c1,i,?,40µM*,?
Cc1nc(C(=O)N2CCCC(CCc3cccc(C(F)(F)F)c3)C2)c(C)o1 (stereo not drawn),i,?,25µM*,-29%
COc1ccc(CN2C(=O)COC[C@@H]2[C@H](O)c2ccc(NC(=O)Cc3ccccc3)cc2)cc1,i,?,?,2%
O=C(c1ccccn1)N1CCc2nc(C3CC3)nc(-c3ccc(Cl)cc3)c2C1,.,32µM*,-5%,.
Cc1cccc(CN2CCCC(O)(CN3CCC(C)CC3)C2=O)c1 (stereo not drawn),i,-10%,0%,2%
COc1cccc(C(=O)NC2CCN(Cc3cccc(-c4ccc(F)cc4F)c3)CC2)c1,.,35µM*!,32µM*!,.
COCc1noc([C@@H]2CN(C(=O)c3cccc(Cl)c3)C[C@H]2CO)n1,i,-2%,i,9%
CCN1c2cc(C(=O)Nc3ccc(SC)cc3)ccc2C(=O)N2CCCCC21 (stereo not drawn),?,40µM*,?,-25%
Cc1cccc(CN2CCCC(O)(CNCc3ncccc3C)C2=O)c1 (stereo not drawn),i,14µM*,?,-7%
O=C(CC1CCCN(c2cnn(CC3CC3)c(=O)c2)C1)N1CCN(c2ccccc2)CC1 (stereo not drawn),i,?,50µM*,?
O=C(C1CC1)N1CCCC(C(=O)N2CCCC(c3nc4ncccc4[nH]3)C2)C1 (stereo not drawn),.,-17%,i,.
Cc1nn(-c2ccccc2)c2c1C(C1CC1)N(C1CCN(C(=O)Cc3ccc(F)cc3)C1)C2=O (stereo not drawn),.,?,35µM*,.
COc1cc(F)ccc1-c1cc(C(=O)NCc2c(C)cc(C)[nH]c2=O)c2c(c1)N(C(C)C)CCO2,i,40µM*,45µM*,0%
COc1ncccc1-c1nccc2c(=O)cc(-c3ccncc3)oc12,i,28µM*,-25%[172 µM],13%[70.6 µM]
COc1ccc(-c2cc(N3CCN(C(=O)c4ccc(Cl)cc4OC)CC3)n[nH]2)cc1,i,?,?,?
COc1ccc(CC(=O)NC2CCCN(c3cc(-c4ccc(F)cc4)[nH]n3)C2)cc1OC (stereo not drawn),i,?,45µM*,?
O=C(NC1C[C@H]2CC[C@@H](C1)N2C(=O)C1CCCC1)c1ccc(F)cc1 (stereo partly drawn),.,-17%,2%,.
Cc1[nH]c2c(c1C(=O)N1CCCC(CCc3ccc(F)cc3)C1)C(=O)CCC2 (stereo not drawn),i,?,32µM*,?
CCN1Cc2cc(OC)ccc2N(C[C@@H](O)COCc2ccccc2)CCC1=O,.,?,-22%,.
SMILES,Luciferase inh,NIH3T3 tox,HEK293 tox,hNpr1 antagonist
O=C(Nc1ccccc1F)N1CCCCCC1c1nc(-c2cccnc2)no1 (stereo not drawn),i,-21%,?,-11%
Cc1n[nH]c(C)c1CNC(=O)CCC[C@H]1NC[C@@H]2C[C@H]1CN(Cc1ccccc1)C2,i,-5%,-6%,-5%
CN(C(=O)c1cc(-c2cc(Cl)cc(Cl)c2)nc2c1cnn2C)c1ccccc1,.,?,40µM*,.
O=C(NCC(F)(F)F)c1cc(-c2cccc(C(F)(F)F)c2)c2cccn2n1,.,?,35µM*,.
COc1cccc(C(=O)N2CCCC3(C2)NC(=O)N(Cc2ccc(C)cc2)C3=O)c1 (stereo not drawn),i,-18%,-27%,-1%
O=C(NC1CCCCCC1)c1cn2cc(-c3ccc(F)cc3)sc2n1,.,?,-30%,.
COc1cccc(C(=O)NCC2CCCN(Cc3ccccn3)C2)c1OC (stereo not drawn),i,-17%,-10%,-3%
CC(C)CCNC(=O)C1CCN(C(=O)c2ncn3c2COC(c2ccc(F)cc2)C3)CC1 (stereo not drawn),?,-15%,-1%,2%
O=C(NCc1cccc(C(F)(F)F)c1)c1ccc2nnc(C3CCCC3)n2c1,.,?,45µM*,.
COc1ccc(-c2ccc3c(c2)C(=O)N2CC[C@H](NC(=O)COCC(=O)O)[C@H]2C(=O)N3)c(OC)c1,?,-16%,-24%,1%
COc1ccc(C(=O)NC2CCN(C(=O)N3CC4CC(C3)[C@H]3CCCC(=O)N3C4)CC2)cc1F (stereo partly drawn),i,-11%,2%,0%
COC1CCN(C(=O)c2ccnc(-c3nnc4ccc(N(C)C)nn34)c2)CC1,i,45µM*,-6%[172 µM],6%[70.6 µM]
COCCCNC(=O)c1cnc2c(c1)N(C(=O)Cc1ccc(C(C)C)cc1)CCC2,i,-24%[138 µM],71µM*,-2%[70.6 µM]
CCOc1ccc(-c2cc3c(=O)n(CCNC(=O)c4ccc(C)cc4)ccn3n2)cc1,i,i,i,1%
O=C(c1ccc(Cl)nc1)N1CCCC(C(=O)N2CCC(N3CCOC3=O)CC2)C1 (stereo not drawn),.,-8%,-18%,.
O=c1cc(N2CCOCC2)oc2c(-c3ccc(F)c(Cl)c3)nccc12,i,18µM*,-12%[172 µM],4%[70.6 µM]
O[C@@H]1C[C@@H](c2nc(-c3ccc4c(c3)OCO4)no2)N(C2CCOCC2)C1,i,-11%[174 µM],-13%[172 µM],3%[70.6 µM]
CN(C)C(=O)c1cc(-c2ccc(Cl)cc2Cl)c2cnn(C)c2n1,.,-8%,-8%,.
CC(C)c1nc2c(c(-c3ccc(Cl)cc3)n1)CCN(Cc1ccc(C#N)cc1)CC2,.,?,40µM*,.
CC[C@H]1CN(C(=O)Nc2cccc(C(F)(F)F)c2)CC[C@H]1CC(=O)Nc1ccccc1,i,?,50µM*,-8%[70.6 µM]
Cc1ccccc1-c1nccc2c(=O)cc(-c3ccncc3)oc12,i,?,100µM*,6%[70.6 µM]
CCOc1cc(=O)n2c(c1C(=O)Nc1ccc(OC)cc1OC)CCCC2,i,?,?,-3%
NCc1ccccc1-c1cnc2ccccc2c1,.,100µM*,?,.
Cc1ccc(C(=O)NC2CCN(Cc3cccc(-c4cccs4)c3)CC2)cc1,.,-29%,?,.
COC(=O)N1CCCN(c2nccc(Nc3ccc(C)cc3)n2)C1,.,35µM*,50µM*,.
CCN1C(=O)C2CC3(CCN(Cc4cccc(OC(F)(F)F)c4)CC3)CN2C1=O (stereo not drawn),i,?,40µM*,-21%

# Screening data: PubChem, National Center for Advancing Translational Sciences (NCATS)
